Screening data as filed in PubChem.
ATXN2 expr inh: Primary qHTS for Inhibitors of ATXN expression; HEK-293 ATXN2-luciferase reporter, luminescence, 24 h; Potency, µM (highest dose often 57 µM), most hits filed as inhibitors; 0.72% of 360,000 active; also: nearly all actives have a fitted effect of over 55% in size
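qHTS (up to 57 uM final) was run with 24 h compound exposure of reporter cells at 37 °C. Each well was multiplexed: SteadyGlo luminescence measured ATXN2-luciferase expression after a fluorogenic Gly-Phe-AFC viability readout (25 uM final).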
D3 antag: qHTS of D3 Dopamine Receptor Antagonist: qHTS; D(3) dopamine receptor (Homo sapiens), P35462; D3R cells, DiscoveRx beta-arrestin luminescence, antagonist mode; hits give low values; max response, negative = inhibition, %; 2.5% of 360,000 active; in the data active = max response below about -50%; inconclusive = no clear call, values can overlap the other calls
Target sequence (P35462 whole entry, looked up): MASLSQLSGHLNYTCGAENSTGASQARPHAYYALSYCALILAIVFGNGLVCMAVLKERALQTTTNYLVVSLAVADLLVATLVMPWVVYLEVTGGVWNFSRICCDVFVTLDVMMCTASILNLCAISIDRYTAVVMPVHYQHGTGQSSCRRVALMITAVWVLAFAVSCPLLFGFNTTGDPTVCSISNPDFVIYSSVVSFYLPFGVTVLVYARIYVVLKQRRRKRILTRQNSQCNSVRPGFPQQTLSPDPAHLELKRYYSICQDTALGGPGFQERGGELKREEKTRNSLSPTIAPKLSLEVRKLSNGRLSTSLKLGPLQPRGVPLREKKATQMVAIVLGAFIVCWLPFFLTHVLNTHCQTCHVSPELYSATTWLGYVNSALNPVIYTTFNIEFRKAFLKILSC
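Cells expressing the human receptor were seeded at 1500 cells/well, incubated overnight at 37 degrees C in 5% CO2, then exposed to library compounds with dopamine controls for 90 minutes at 37 degrees C before luminescent detection.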
TGFb SMAD3 inh: qHTS for Inhibitors of TGF-b; HepG2 CAGA-GFP TGF-b/SMAD3 reporter, GFP fluorescence, 18 h; TGF-beta stimulated, 500 pg/mL final; Potency, µM (titrated, usually from 46.1 µM), most hits filed as inhibitors; 1.2% of 410,000 active; AID 588855, 2011; also: nearly all actives have a fitted effect of over 65% in size
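Cell-based qHTS in HEPG2 carrying a CAGA-GFP Smad reporter; compounds added before 500 pg/mL final TGF-beta, 18 h incubation at 37 degrees C, GFP fluorescence quantified per cell by imaging cytometry.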
HepG2 viability: qHTS for Inhibitors of TGF-b: Cytotox Counterscreen; HepG2 CAGA-GFP viability, ATP luminescence, 18 h; Potency, µM (top dose mostly 46.1 µM), hits mostly cytotoxic; 0.76% of 410,000 active
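CellTiter-Glo luminescence gave cytotoxicity after 18 hours at 37 degrees C. The cells were HepG2 CAGA-GFP in 1% FBS DMEM, stimulated with 500 pg/mL TGF-beta after compound addition. %Activity was normalised to no-cell wells (complete cell-killing) and DMSO (no toxicity), and curves were fitted and classified.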
DRD3 agonist: qHTS of D3 Dopamine Receptor Agonist: qHTS; D(3) dopamine receptor (Homo sapiens), P35462; D3R DiscoveRx beta-arrestin cells, luminescence, 90 min; max activation, %; 0.58% of 410,000 active; AID 652048, 2013; in the data active = max activation above about 30%
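Agonist-mode cell screen: cells plated at 1500/well and incubated overnight at 37 °C, then exposed to library compounds for 90 min at 37 °C. Detection reagent was added for 30–60 min at room temperature, and luminescence was read.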
S2 tox: Viability Counterscreen for Primary qHTS for Inhibitors of ATXN expression; S2 cells (HEK-293 line with an ATXN2-luciferase reporter) viability, CellTiter-Fluor protease fluorescence, 24 h; Potency, µM (top dose mostly 56.7 µM), actives largely listed as cytotoxic; 0.49% of 400,000 active; also: nearly all actives have a fitted effect of over 40% in size
Numbers stand for hits; ! = not active in a repeat; [ ] = dose if it differs, or a comment. Hits are enriched below; roughly 4.8% of the tested compounds scored in any of these assays. Unless noted, calls follow the shape of the dose curve; as a rule, active = well fitted curve in the direction sought with a large enough effect; inconclusive = small, poorly fitted or top-dose-only effect, or another doubt; inactive = no such curve, though single readings can be large; an effect the other way counts as inactive or inconclusive.

COc1cc(C=CC(=O)c2cc(OC)c(OC)c(OC)c2)cc(OC)c1OC was read as ATXN2 expr inh inconclusive, D3 antag inactive, TGFb SMAD3 inh 11.2µM, HepG2 viability inactive, DRD3 agonist inactive and S2 tox inconclusive.
CN(Cc1ccccc1)C(=O)c1cccc(NC(=O)Cc2ccc(NC(=O)C3CCN(C(=O)CCc4ccccc4)CC3)cc2)c1 was read as ATXN2 expr inh inconclusive, D3 antag inactive, TGFb SMAD3 inh inconclusive, HepG2 viability inactive, DRD3 agonist 78 and S2 tox inconclusive.
`CC(C)(C)C(=O)N1CCN(c2ccnc3cc(Cl)ccc23)CC1` gave D3 antag inactive, TGFb SMAD3 inh inactive, HepG2 viability inactive, DRD3 agonist inactive and S2 tox inactive.
COc1ccc(NC(=O)CSc2ncc3c(n2)-c2cc(Cl)ccc2N(Cc2ccccc2F)S3(=O)=O)cc1 was read as ATXN2 expr inh inactive, TGFb SMAD3 inh inactive, HepG2 viability inactive, DRD3 agonist inactive and S2 tox inactive.
`COc1ccc(/C=N/n2cnc3c([nH]c4ccc(C)cc43)c2=O)cc1CN1CCCC1` gave D3 antag inactive, TGFb SMAD3 inh inconclusive, HepG2 viability inactive and DRD3 agonist inactive.
Screening O=c1c(Cl)c(Cl)cnn1Cc1nnc(-c2ccccc2Br)o1 returned ATXN2 expr inh inconclusive, D3 antag -81, TGFb SMAD3 inh 16µM, HepG2 viability inactive and DRD3 agonist inactive.
CCOc1cc2c3c(c1)C1(OCCO1)C(=O)N3C(C)(C)CC2C (stereo not given) was read as ATXN2 expr inh inactive, D3 antag inactive, TGFb SMAD3 inh inactive, HepG2 viability inactive, DRD3 agonist inactive and S2 tox inactive.
For Oc1ccc(NCc2ccccc2OCc2ccccc2F)cc1 the results were ATXN2 expr inh inconclusive, D3 antag inactive, TGFb SMAD3 inh 10µM!, HepG2 viability 11µM!, DRD3 agonist inactive and S2 tox inconclusive.
`CCOC(=O)c1ccc(NC(=O)CSc2cc(-c3ccccc3)nc(C)n2)cc1` gave TGFb SMAD3 inh inactive, HepG2 viability inactive and DRD3 agonist inactive.
For O=C(Nc1cccc(-c2nnc(-c3ccccc3)o2)c1)c1ccc(Br)o1 the results were ATXN2 expr inh inconclusive, D3 antag inactive, TGFb SMAD3 inh inconclusive, HepG2 viability inactive, DRD3 agonist inactive and S2 tox 35µM.
Screening O=C(Cc1ccccc1Nc1c(Cl)cccc1Cl)OCO/N=[N+](\[O-])N1CCCC1 returned TGFb SMAD3 inh inconclusive and HepG2 viability inactive.
`N#CC(C#N)=C1C=CC=CN1/C(=C\c1ccccc1Cl)C(=O)c1ccccc1` gave ATXN2 expr inh 12.6µM, D3 antag -103.8, TGFb SMAD3 inh 3.16µM, HepG2 viability 7.08µM, DRD3 agonist inactive and S2 tox inconclusive.
For COc1cccc(NC(=O)c2ccc(CN3CCc4ccccc4C3)cc2)c1 the results were ATXN2 expr inh inactive, D3 antag -102, TGFb SMAD3 inh inconclusive, HepG2 viability inactive, DRD3 agonist inactive and S2 tox inactive.
CCOC(=O)C1=C(c2ccccc2)c2ccc(OC)cc2N(S(=O)(=O)C(F)(F)F)C1C(=O)OCC (stereo not given) was read as ATXN2 expr inh inactive, D3 antag inactive, TGFb SMAD3 inh inconclusive, HepG2 viability inactive, DRD3 agonist 38.5 and S2 tox inconclusive.
`COc1cc2c(cc1OC)C(COc1ccc3c(C)cc(=O)oc3c1)N(C(=O)Cc1ccc(F)cc1)CC2` (stereo not given) gave ATXN2 expr inh inactive, TGFb SMAD3 inh inactive, HepG2 viability inactive, DRD3 agonist inactive and S2 tox inactive.
For COc1ccc(-c2n(CC(=O)OC3CC(C)CCC3C(C)C)c3ccccc3[n+]2C)cc1 (stereo not given) the results were ATXN2 expr inh 7.52µM, D3 antag -85.6, TGFb SMAD3 inh 5.01µM, HepG2 viability 11.2µM, DRD3 agonist inactive and S2 tox inconclusive.
For COCc1ccc(C(=O)N2CCOc3ccc(CN4CCN(c5ccc(F)cc5)CC4)cc3C2)o1 the results were S2 tox inactive.
COC(=O)c1c(-c2ccc(Cl)cc2)noc1N1CCN(c2cccc(C(F)(F)F)c2)CC1 was read as ATXN2 expr inh inactive, TGFb SMAD3 inh inactive, HepG2 viability inactive, DRD3 agonist 95.3 and S2 tox inactive.
`O=C(C1CCC(Cn2c(=O)c3sccc3n(Cc3ccc(F)cc3)c2=O)CC1)N1CCOCC1` (stereo not given) gave ATXN2 expr inh inactive, TGFb SMAD3 inh inconclusive, HepG2 viability inactive, DRD3 agonist inactive and S2 tox inactive.
`CCc1ccc(-n2c(N3CCN(c4cccc(C)c4C)CC3)nc3ccccc3c2=O)cc1` gave TGFb SMAD3 inh inactive, HepG2 viability inactive and DRD3 agonist inactive.
Screening CCOC(=O)c1oc2cc(O)ccc2c(=O)c1-c1ccccc1OC returned ATXN2 expr inh inactive, D3 antag -61, TGFb SMAD3 inh inactive, HepG2 viability inactive, DRD3 agonist inactive and S2 tox inactive.
`COc1cc(NC(=O)c2cnc(N)s2)cc(C(=O)Nc2cccc(C(F)(F)F)c2)c1` gave ATXN2 expr inh inactive, D3 antag inactive, TGFb SMAD3 inh inconclusive, HepG2 viability inactive, DRD3 agonist inactive and S2 tox 35µM!.
Oc1ccc2ccccc2c1CN1CCN(c2ccccc2F)CC1 was read as ATXN2 expr inh inactive, D3 antag -95.4, TGFb SMAD3 inh inactive, HepG2 viability inactive, DRD3 agonist inactive and S2 tox inactive.
Screening Cc1ccc(NC(=O)C(=O)c2cc(C)n(-c3ccc(F)cc3)c2C)cc1C returned ATXN2 expr inh inactive, TGFb SMAD3 inh inconclusive, HepG2 viability inactive, DRD3 agonist inactive and S2 tox inactive.
Screening CCN(C(=O)CSc1nc2ccccc2nc1Cc1cccc(OC)c1)c1cccc(C)c1 returned TGFb SMAD3 inh 15.8µM, HepG2 viability inactive and DRD3 agonist inactive.
CCN(CC)CCN1c2ccccc2Sc2ccccc21 was read as ATXN2 expr inh inactive, D3 antag inconclusive, TGFb SMAD3 inh inactive, HepG2 viability inactive, DRD3 agonist inactive and S2 tox inconclusive.
Screening CCc1ccccc1-n1nnc(-c2nsc(NC(=O)c3ccc(C)c(C)c3)n2)c1C returned TGFb SMAD3 inh 10µM, HepG2 viability inactive and DRD3 agonist inactive.
`CC(NC(=O)CN(c1cccc(C(F)(F)F)c1)S(=O)(=O)c1ccc(Cl)c([N+](=O)[O-])c1)c1ccccc1` (stereo not given) gave ATXN2 expr inh inconclusive, D3 antag -53.8, TGFb SMAD3 inh inconclusive, HepG2 viability inactive, DRD3 agonist inactive and S2 tox inconclusive.
Screening CCc1cccc(NC(=O)Cn2c3[n+](c4ccc(C(F)(F)F)cc42)CCCCC3)c1 returned ATXN2 expr inh inactive, D3 antag inactive, TGFb SMAD3 inh inactive, HepG2 viability inactive, DRD3 agonist inactive and S2 tox inactive.
